HCMV antiviral: human cytomegalovirus inhibition; HFF cells, HCMV-luciferase reporter, 72 h; stronger effect = lower value; activity change, negative = inhibition, % at 57.5 µM; 410,000 tested, 4.5% active; AID 1259415; in the data active = activity change below about -60%; inconclusive = no clear call, values can overlap the other calls; inactive = above about -39%
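After 16 h attachment at 37C, HFF cells received test compound and HCMV-luciferase (1 PFU/cell); reporter luminescence read 72 h later, data normalized against buffer-only and known inhibitor Salinomycin.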
HCV inhibitor: HCV inhibition; Huh7.5.1 HCVcc-Cre infection, luciferase reporter, 44 h; Potency, µM (series often up to 41.8 µM), for inactives: at the highest dose activity change, negative = inhibition, usual class: inhibitors; 340,000 tested, 3.4% active; note: potency is the fitted concentration of half-maximal effect
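After 44 h co-culture of compound, cells and HCVcc-Cre (~0.5 moi), substrate is added for 15 min at room temperature and luciferase measured over 15 sec. Cells were seeded at 1,000/well and pre-cultured 4 h.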
Pf growth 96h: inhibits malaria parasite growth, 96 h. 320,000 tested, 6.9% active. Potency, µM (doses to about 28.7 µM), without a hit: at the top dose activity change, negative = inhibition, usual class: inhibitors. P. falciparum luciferase reporter growth, 96 h; note: potency is the fitted concentration of half-maximal effect
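Parasite growth measured via integrated firefly luciferase reporter in P. falciparum. Infected erythrocytes at 2% hematocrit, 0.05% parasitemia final were treated 96 hours at 37 C under 5% CO2, and luminescence was read.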
Marburg entry inh: Marburg virus entry inhibition. Marburg virus pseudotyped entry inhibition, cell reporter. Potency, µM (titrated, usually from 37.8 µM), inactives show at the top dose activity change, negative = inhibition, actives largely listed as inhibitors. 300,000 tested, 1.8% active. AID 540276; calls by dose curve; tested in HEK293 cells; note: potency is the fitted concentration of half-maximal effect
Pf growth 48h: P. falciparum growth inhibition at 48 hours (one generation) | 310,000 tested, 5.9% active | P. falciparum luciferase growth in erythrocytes, 48 h | Potency, µM (titrated, usually from 28.7 µM), without a hit: at the highest dose activity change, negative = inhibition, hits mostly inhibitors; note: potency is the fitted concentration of half-maximal effect
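Read-out is firefly luciferase luminescence from an integrated reporter in P. falciparum, so falling signal marks reduced parasite growth. Infected erythrocytes were at 2% hematocrit and 0.1% parasitemia (final) in Albumax-supplemented RPMI 1640.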
LASV entry inh: blocks Lassa virus binding to or entry into cells | Lassa virus pseudotype entry inhibition, cell reporter | Potency, µM (series often up to 37.9 µM), for the others: at the highest dose activity change, negative = inhibition, actives largely listed as inhibitors | 300,000 tested, 1.2% active | AID 540256; calls by dose curve; tested in HEK293 cells; note: potency is the fitted concentration of half-maximal effect; nearly all actives have a fitted effect of over 50% in size
Starred values were filed as active, the others as inactive; i = inactive; ? = inconclusive; · = no result shown; [ ] = remark or other dose. Hits are enriched below; roughly 14% of the tested compounds scored in any of these assays. Unless noted, calls come from the whole dose curve; as a rule, active = well fitted inhibition curve with a large enough effect; inconclusive = small, poorly fitted or top-dose-only effect, or another doubt; inactive = no such curve, though single readings can be large or run the other way. % is set by controls: 0 for no effect and ±100 for the full control effect.

SMILES	HCMV antiviral	HCV inhibitor	Pf growth 96h	Marburg entry inh	Pf growth 48h	LASV entry inh
O=C(NCCc1ccc(Cl)cc1)Nc1ccc(F)cc1	-31	5%	-1%	4%[46.1 µM]	15µM*	-3%
O=C(c1ccccc1)c1ccc(C(=O)N2CCN(c3ccc(O)cc3)CC2)cc1	-78*	-3%	·	·	·	·
CC(=O)c1ccc(NC(=O)CCc2c(C)nc3cc(-c4ccc(Cl)cc4)nn3c2C)cc1	-35	·	·	-3%[46.1 µM]	·	7%[46.1 µM]
CCn1cc(C(=O)Nc2ncccc2O)c(=O)c2cc(F)c(N3CCN(C(=O)c4ccco4)CC3)cc21	0	-26%	4.7µM*	·	?	·
Nc1[nH]c(C(=O)c2ccccc2)c(-c2cccnc2)c1C(=O)c1ccccc1	-3	·	·	·	·	·
CCOC(=O)N1CCN(C(=O)CSc2nnc3[nH]c(=O)c(C)c(C)n23)CC1	-17	29%	?	3%	9.3µM*	-3%
O=S(=O)(NCc1csc(-c2cccnc2)n1)c1ccc(F)cc1	-22	-7%	34%	23%[46.1 µM]	6%	-19%[46.1 µM]
CCn1cc(C(=O)NCCC(C)C)c(=O)c2cc(F)c(N3CCN(C(=O)c4ccco4)CC3)cc21	-18	-16%	2.3µM*	·	?	·
Cc1ccc(S(=O)(=O)N2CC(C(=O)O)=CC[C@H]2c2ccc(Cl)cc2)cc1	-23	-4%	56%	·	15%	·
O=C(Nc1cc2c3c(c1)CC(=O)N3CCC2)c1ccc(Br)cc1	0	-9%	?	-9%	?	-3%
CCOc1ccc(C(C)=O)cc1Cn1nc(C(=O)O)c2ccccc2c1=O	40	7.9µM*	-11%	?	-28%	-5%
COc1cccc(C(=O)NCCCNc2nc3cc(C)cc(C)c3cc2C#N)c1	-4	·	·	·	·	·
CCCn1c(SCC(=O)Nc2cccc(S(=O)(=O)N3CCCC3)c2)n[nH]c1=O	-27	1%	?	·	?	·
CCCc1cc(=O)[nH]c(Nc2ccccc2O)n1	24	·	·	-7%[46.1 µM]	·	?
C[C@@H]1CC[C@H]2C(=O)N(Cc3ccc(Cl)cc3)C[C@H](O)CN2[C@@H]1c1ccc(Br)cc1	·	·	·	29%[14.2 µM]	·	·
Cc1cccc(C)c1Nc1c(-c2ccsc2)nc2cccc(C)n12	-14	·	·	14%[46.1 µM]	·	4%[46.1 µM]
COCCn1nnnc1CN1C2CCCC1CC(NC(C)=O)C2 (configuration not stated)	7	-7%	13µM*	6%	29%	2%
COc1ccc(CN(C)CC(=O)Nc2cc3oc4ccccc4c3cc2OC)c(OC)c1	-20	?	9.3µM*	?	?	-1%
C=CC(N)CCC(=O)O (configuration not stated)	·	·	21%	?	0%	?
CCOc1ccccc1N1CC(C(=O)NCCC2=CCCCC2)CC1=O (configuration not stated)	4	?	·	?	·	4%
CN(C(=O)Cn1cnc2sccc2c1=O)C1CCCCC1	-11	7%	26%	·	52%	·
COc1ccc(C(=S)N2CCN(S(=O)(=O)c3ccccc3)CC2)cc1	-32	-26%	?	·	-26%	·
O=C(CN1CCN(C(=O)c2ccco2)CC1)Nc1ccc2c(c1)OCCO2	-19	-20%	28%	5%	62%	4%
CN(CC(=O)N1CCCc2c1c(=O)oc1ccc(O)cc21)Cc1ccccc1	-31	?	?	-23%	9.3µM*	16%
O=C(O)CCn1c(=O)c2ccccc2c2ccccc2c1=O	-101*	13%	-7%	5%	4%	0%
SMILES	HCMV antiviral	HCV inhibitor	Pf growth 96h	Marburg entry inh	Pf growth 48h	LASV entry inh
CCOC(=O)c1ccc(N2C(=O)Cc3ccccc3C2=O)cc1	-20	-11%	-19%	?	?	-12%[46.1 µM]
CCOc1ccc(CNC(=O)C2Cc3cc(S(=O)(=O)N4CCCCC4)ccc3N2C(C)=O)cc1 (configuration not stated)	8	-12%	10µM*	·	-20%	·
N#C/C(=C/c1cn(-c2ccccc2)nc1-c1cccc(S(=O)(=O)N2CCCC2)c1)C(=O)NCc1ccco1	2	?	10µM*	-20%	10µM*	?
CN(C)S(=O)(=O)Nc1ccc2c(c1)Cc1ccccc1-2	195	-6%	·	8%	57%	?
Cc1c(C(=O)N2CC(C(=O)N3CCCCC3)Oc3ccccc32)oc2ccccc12 (configuration not stated)	-5	?	13µM*	-14%	?	-16%
COc1ccc(OC)c(-n2c(O)c(C=NCc3ccc4c(c3)OCO4)c(=O)[nH]c2=O)c1	18	10%	·	-12%	?	17%
COc1ccc(OC)c(S(=O)(=O)n2nc(-c3ccccc3)cc2N)c1	32	-25%	?	·	·	·
COc1ccccc1C(=O)NC(=S)Nc1cccc2cc(O)ccc12	-1	?	·	-25%[46.1 µM]	·	?
Nc1nc(-c2ccccc2)c(N=Nc2ccccc2Cl)s1	44	11µM*	?	?	?	-15%
CCN1C(N(C)CCOC)=NC(c2cccc(F)c2)C(C(=O)OC)=C1C (configuration not stated)	·	·	·	-24%[14.2 µM]	·	?
CCOC(=O)C1=C(CC)Nc2ccccc2N=C1NC(=O)c1ccc(C)c(S(=O)(=O)N2CCOCC2)c1	-26	8%	10µM*	?	?	-10%
OC(CNCCC1C=Nc2ccccc21)Cn1c2ccc(Cl)cc2c2cc(Cl)ccc21 (configuration not stated)	-39	?	?	?	2.6µM*	?
Cc1ccc(S(=O)(=O)NCC2CCC(C(=O)NCc3cccs3)CC2)cc1 (configuration not stated)	-18	-3%	10µM*	-22%	-1%	-15%
CC(c1ccccc1)n1c(-c2cccs2)nc2c(c(=O)c3ccccc3n2C)c1=O (configuration not stated)	5	14µM*	-5%	1%	9.3µM*	5%
COC(=O)c1ccc(NC(=O)c2nn(C)c3c2CS(=O)(=O)c2ccccc2-3)cc1	0	·	·	·	·	4%[46.1 µM]
CC(C)NC(=O)c1ccc2c(=O)n(CC3CCCO3)c(=S)[nH]c2c1 (configuration not stated)	-5	-11%	9.3µM*	-4%[46.1 µM]	-16%	8%
CCOC(=O)C1=CCN(S(=O)(=O)c2ccc(Br)cc2)C1c1cccc(C)c1 (configuration not stated)	-16	·	·	·	·	·
Cc1ccc(NC(=O)Nc2ccc3snnc3c2)cc1C	-29	·	·	3%[46.1 µM]	·	-2%[46.1 µM]
